Measurements taken from PubChem BioAssay AID376 (PDSP, 2006).
Screen size: about 2,000 compounds; about 250 (12%) were called active. Only a selection was taken, and actives are over-represented in it overall. A number with no mark means an inactive call. Rule as the data show it: active = hERG blockade below about -20% or above about 20%; inactive = in between.

Each compound was assayed against Voltage-gated inwardly rectifying potassium channel KCNH2 (Homo sapiens) (UniProt Q12809) (assay: KCNH2 potassium channel function modulators, cell-based (AID 376;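 also: 0% = buffer alone and 100% = reference blocker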)). Settings: hERG-expressing cells, channel activity single-concentration screen; concentration not given here.
Voltage-gated inwardly rectifying potassium channel KCNH2 (Homo sapiens), sequence (Q12809 whole entry, looked up): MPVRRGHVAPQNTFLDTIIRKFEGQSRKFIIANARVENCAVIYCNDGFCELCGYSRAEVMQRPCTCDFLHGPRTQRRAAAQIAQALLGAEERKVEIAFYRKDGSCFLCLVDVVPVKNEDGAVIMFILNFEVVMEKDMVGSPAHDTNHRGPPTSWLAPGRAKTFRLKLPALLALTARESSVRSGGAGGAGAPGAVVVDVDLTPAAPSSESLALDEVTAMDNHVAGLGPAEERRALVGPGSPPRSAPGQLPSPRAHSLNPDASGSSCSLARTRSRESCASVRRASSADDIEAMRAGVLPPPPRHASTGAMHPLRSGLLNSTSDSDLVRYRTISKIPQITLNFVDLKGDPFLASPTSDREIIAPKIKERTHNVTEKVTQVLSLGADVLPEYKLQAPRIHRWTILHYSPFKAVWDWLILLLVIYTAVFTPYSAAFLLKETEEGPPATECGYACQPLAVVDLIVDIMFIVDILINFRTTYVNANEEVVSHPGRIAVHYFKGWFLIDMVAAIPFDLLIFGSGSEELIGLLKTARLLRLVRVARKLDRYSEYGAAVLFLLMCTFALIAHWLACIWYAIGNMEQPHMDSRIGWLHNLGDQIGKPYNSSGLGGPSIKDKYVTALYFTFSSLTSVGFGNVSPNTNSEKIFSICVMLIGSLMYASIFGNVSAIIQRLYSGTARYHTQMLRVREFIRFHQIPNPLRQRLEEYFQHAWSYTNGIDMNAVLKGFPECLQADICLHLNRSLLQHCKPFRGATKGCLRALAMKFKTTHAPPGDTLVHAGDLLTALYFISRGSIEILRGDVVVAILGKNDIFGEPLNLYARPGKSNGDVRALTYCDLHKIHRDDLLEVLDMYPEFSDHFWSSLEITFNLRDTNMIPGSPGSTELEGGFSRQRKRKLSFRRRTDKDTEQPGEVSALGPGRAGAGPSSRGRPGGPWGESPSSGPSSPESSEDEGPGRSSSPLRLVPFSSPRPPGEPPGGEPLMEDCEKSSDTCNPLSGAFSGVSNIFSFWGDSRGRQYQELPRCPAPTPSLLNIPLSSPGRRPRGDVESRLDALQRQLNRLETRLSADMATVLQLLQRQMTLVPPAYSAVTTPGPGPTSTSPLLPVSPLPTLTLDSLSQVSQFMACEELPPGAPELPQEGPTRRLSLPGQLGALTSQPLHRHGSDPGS
In the case of `Cc1ccc(C(O)c2cnc(C)n2Cc2ccccc2)cc1` (stereo unspecified), the hERG blockade is reported as 0.183%. `CN(C)c1ncnc2c1ncn2CCn1cnc2c(N(C)C)ncnc21` showed a hERG blockade of -12.5%. In the case of `CC(C)Cn1cnc2c(SCc3ccc(Cl)cc3Cl)nc(N)nc21`, the hERG blockade is reported as 20.1% (active). `NC(=O)CC(N)c1nn[nH]n1` (stereo unspecified) was tested, and the hERG blockade was -2.74%. `c1ccc2sc(SCN(C3CCCCC3)C3CCCCC3)nc2c1` showed a hERG blockade of 12.7%. Work on `CC1(C)SC2C(C(=O)O)N=C(Cc3ccccc3)N2C1C(=O)O` (stereo unspecified) yielded a hERG blockade of 4.53%. Compound `BrC(c1cccc2ccccc12)c1cccc2ccccc12` has a hERG blockade of -6.84%. In the case of `O=C(O)C12CC3(C(=O)O)CC(C(=O)O)(CC(C(=O)O)(C1)C3=O)C2=O`, the hERG blockade is reported as -1.77%. In the case of `O=C(O)c1ccc(C(=O)O)c(C(=O)O)c1.[NH-]C1CCCCC1[NH-].[Pt+2]`, the hERG blockade is reported as 23.7% (active). `CN(C)CCN(c1ccccn1)c1ccccn1` gave a hERG blockade of -15.1%. With `CN(C)CC1CCC2=C(C1=O)C(c1ccc(Cl)c(Cl)c1)C1=C(CCC(CN(C)C)C1=O)O2` (stereo unspecified) the hERG blockade was 24.7% (active). For `Nc1n[nH]c2ccccc12`, the hERG blockade was 0.624%. For `c1nc(NCCc2cnc[nH]2)c2[nH]cnc2n1`, the hERG blockade was -31% (active). Work on `O=C(O)CC(C(=O)O)C1c2ccccc2-c2ccccc21` (stereo unspecified) yielded a hERG blockade of 14.3%. `CC1OC(CC(=O)O)Cc2c1c(O)c1c(O)cc(-c3cc(=O)c4c(=O)c5c(c(=O)c=4c3=O)CC(CC(=O)O)OC5C)c(O)c1c2O` (stereo unspecified) showed a hERG blockade of 14.9%. In the case of `Oc1ccccc1C(Sc1nc2ccccc2s1)Sc1nc2ccccc2s1`, the hERG blockade is reported as -6.16%. In the case of `O=C(O)CC(=Cc1ccco1)C(=O)O`, the hERG blockade is reported as -9.17%. `FC(F)(F)c1nc(SCc2ccc(Cl)cc2)n[nH]1` gave a hERG blockade of 4.58%. Work on `CSc1nc(C)cc(Nc2ccc(O)c(CN3CCCCC3)c2)n1` yielded a hERG blockade of 14.8%. `O=C(O)C(C1NCCS1)N1Cc2ccccc2C1` (stereo unspecified) gave a hERG blockade of -7.98%. `CC(CNC(N)=O)NC(N)=O` (stereo unspecified) gave a hERG blockade of 2.5%. `CCOC(=O)Nc1nc(-c2ccccc2)c(C)s1` gave a hERG blockade of 18.9%. `O=C(O)Cc1[nH]cnc1C(=O)O` was tested, and the hERG blockade was -3.29%. In the case of `O=C1c2ccccc2-c2ccc(NC(=O)C3CCCCC3C(=O)O)cc21` (stereo unspecified), the hERG blockade is reported as 1.13%. For `O=C(O)c1ccc([N+]2=Cn3c(nc4ccccc43)C2)cc1`, the hERG blockade was 6.37%. In the case of `C[N+](C)(C)CCCSc1nc2ccccc2[nH]1`, the hERG blockade is reported as 6.28%.
